The values below come from PubChem BioAssay (NCATS).

For test [1], the target named is Glutathione peroxidase 1 (Homo sapiens) (UniProt P07203). Description: Primary qHTS Assay for Inhibitors of Recombinant Selenoprotein Glutathione Peroxidase 1 (GPX1) (AID 1845191). Also: nearly all actives have a fitted effect of over 65% in size. The method in brief: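 GR-coupled readout: NADPH consumption tracked by fluorescence, ex 340/em 450 nm, at t=0 and after 15 min at RT. Final mix 10 nM GPX1, 1 mM GSH, 0.5 mM CHP, 0.5 mM NADPH, 100 nM GR, 0.01% BSA, following 30 min enzyme–compound preincubation.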
Glutathione peroxidase 1 (Homo sapiens), sequence (P07203 whole entry, looked up): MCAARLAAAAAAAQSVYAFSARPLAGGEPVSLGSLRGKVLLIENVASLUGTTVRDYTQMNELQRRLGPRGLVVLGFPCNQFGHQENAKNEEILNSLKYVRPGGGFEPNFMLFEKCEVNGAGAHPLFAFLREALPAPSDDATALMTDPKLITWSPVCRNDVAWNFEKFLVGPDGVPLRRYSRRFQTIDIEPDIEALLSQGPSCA

Test [2] has as its target Phospholipid hydroperoxide glutathione peroxidase GPX4 (Homo sapiens) (UniProt P36969). The test is described as follows: Primary qHTS Assay for Inhibitors of Recombinant Selenoprotein Glutathione Peroxidase 4 (GPX4) (AID 1845192). Also: nearly all actives have a fitted effect of over 65% in size. The method in brief:
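Steps: GPX4 plus compound, 30 min RT; add GR/GSH/NADPH master mix; start with cumene hydroperoxide; read 340/450 nm fluorescence at 0 and 15 min. Finals were 200 nM GPX4, 1 mM GSH, 0.5 mM CHP, 0.5 mM NADPH, 100 nM GR.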
(Quantitative high-throughput screening tests each substance at several concentrations.)

The nature of test [3]: Quantitative High-Throughput drug screen in 47 multiple myeloma cell lines against the NCATS MIPE library collection: FR4_PLB cell viability assay (AID 1918924; also: nearly all actives have a fitted effect of over 35% in size; also: potency is read from the fitted curve at half-maximal effect). In outline: (§1)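 We plated 500 myeloma cells per well, pinned in MIPE 4.0 compounds, and incubated for 48 hours at 37C. ATP was then quantified with CellTiter-Glo, with DMSO and media-only wells defining 100% and 0%.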

A short description of test [4]: Quantitative High-Throughput drug screen in 47 multiple myeloma cell lines against the NCATS MIPE library collection: Delta47_JCRB cell viability assay (AID 1918925; also: nearly all actives have a fitted effect of over 45% in size; also: potency is read from the fitted curve at half-maximal effect). The method in brief: (§2)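 Inhibition of cell viability is measured here. Each line was plated at 500 cells per well, treated with MIPE 4.0 drugs, kept 48 hours at 37C, then assayed for ATP content by CellTiter-Glo luminescence.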

A short description of test [5]: Quantitative High-Throughput drug screen in 47 multiple myeloma cell lines against the NCATS MIPE library collection: EJM_DSMZ cell viability assay (AID 1918926; also: nearly all actives have a fitted effect of over 30% in size; also: potency is read from the fitted curve at half-maximal effect). The method in brief:
as §2

The nature of test [6]: Quantitative High-Throughput drug screen in 47 multiple myeloma cell lines against the NCATS MIPE library collection: Karpas620_DSMZ cell viability assay (AID 1918959). Also: nearly all actives have a fitted effect of over 30% in size. Also: potency is read from the fitted curve at half-maximal effect. The method in brief:
as §1

Test [7] is described as follows: Quantitative High-Throughput drug screen in 47 multiple myeloma cell lines against the NCATS MIPE library collection: KMM1_JCRB cell viability assay (AID 1918960). Also: nearly all actives have a fitted effect of over 30% in size. Also: potency is read from the fitted curve at half-maximal effect. In outline: (§3)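 Cell viability inhibition in this qHTS is measured via ATP content (CellTiter-Glo) after 48 h drug exposure at 37 °C. Wells hold 500 cells; DMSO-treated wells define 100% and medium-only wells 0%.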

Test [8] in a line: Quantitative High-Throughput drug screen in 47 multiple myeloma cell lines against the NCATS MIPE library collection: JIM3_ECACC cell viability assay (AID 1918963; also: nearly all actives have a fitted effect of over 35% in size; also: potency is read from the fitted curve at half-maximal effect). In outline: as §1
A short description of test [9]: Quantitative High-Throughput drug screen in 47 multiple myeloma cell lines against the NCATS MIPE library collection: INA6_PLB cell viability assay (AID 1918965; also: nearly all actives have a fitted effect of over 55% in size; also: potency is read from the fitted curve at half-maximal effect). The method in brief:
(§4)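 Viability readout: CellTiter-Glo luminescence following 5 min room-temperature incubation with reagent. Prior exposure: 48 h, 37C, humidified 5% CO2, 500 cells per well.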

Test [10] addresses Luciferin 4-monooxygenase (Photinus pyralis) (UniProt P08659). Description: Primary firefly luciferase (FLuc) qHTS assay for identification of artifact compounds. (AID 1845220). Also: nearly all actives have a fitted effect of over 60% in size. To be noted: outcome: dose series up to 54.1 µM unless noted. In outline: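 D-luciferin and ATP (10 uM each, final) in Tris acetate buffer pH 7.6 were incubated with compounds for 15 min at room temperature. The reaction was started with 10 nM Photinus pyralis luciferase and luminescence read after 5 min. Percent inhibition was fitted to a 4-parameter Hill equation.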

Test [11] can be described thus: Primary fluorescence-based thiol-reactive (MSTI) qHTS assay for identification of artifact compounds. (AID 1845221).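 Also: thiol-reactive compounds lower the probe fluorescence signal; nearly all actives have a fitted effect of over 65% in size.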 The method in brief:
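qHTS titration of compound; 4 uM MSTI, PBS pH 7.4, 2% DMSO; 1 h RT, dark; fluorescence 525/598 nm; normalized to Acetyl-MSTI and MSTI; 4-parameter Hill fit.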

Test [12] concerns Nanoluciferase (engineered Oplophorus gracilirostris luciferase). Description: Primary Nanoluciferase (NLuc) qHTS assay for identification of artifact compounds. (AID 1845222). The method in brief:
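Diluted conditioned medium from NLuc-expressing S16 cells treated with compounds for 15 min at room temperature, then Nano-Glo substrate added; luminescence read after 5 min. Percent inhibition versus no-enzyme and DMSO controls fitted to 4-parameter Hill equation.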

Test [13] can be described thus: Primary redox qHTS assay for identification of artifact compounds. (AID 1845223). In outline:
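Redox-cycling detection via DTT (250 uM final) oxidation coupled to Amplex Red (25 uM)/HRP (250 mU/mL) in HBSS. 15 min preincubation plus 30 min after DTT, room temperature. Ex/Em 525/598 nm; 4-parameter Hill fit against DMSO and 10 uM DA3003.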

Test [14] is described as follows: Quantitative High-Throughput drug screen in 47 multiple myeloma cell lines against the NCATS MIPE library collection: AMO1_DSMZ cell viability assay (AID 1918927; also: nearly all actives have a fitted effect of over 30% in size; also: potency is read from the fitted curve at half-maximal effect). The method in brief: as §2
The nature of test [15]: Quantitative High-Throughput drug screen in 47 multiple myeloma cell lines against the NCATS MIPE library collection: ARP1_JJKsccF8 cell viability assay (AID 1918928; also: nearly all actives have a fitted effect of over 40% in size; also: potency is read from the fitted curve at half-maximal effect). In outline: as §3
Test [16] can be described thus: Quantitative High-Throughput drug screen in 47 multiple myeloma cell lines against the NCATS MIPE library collection: Karpas417_ECACC cell viability assay (AID 1918961). Also: potency is read from the fitted curve at half-maximal effect. The conditions noted are these: Karpas417 myeloma viability, CellTiter-Glo ATP luminescence, 48 h; viability (% of DMSO): at 45.8 µM (top of the series). In outline:
as §4
For orientation: ATP-based viability assays read luminescence as a measure of living cells.

The nature of test [17]: Quantitative High-Throughput drug screen in 47 multiple myeloma cell lines against the NCATS MIPE library collection: KHM11_PLB cell viability assay (AID 1918962). Also: nearly all actives have a fitted effect of over 35% in size. Also: potency is read from the fitted curve at half-maximal effect. The method in brief: as §1
Test [18] can be described thus: Quantitative High-Throughput drug screen in 47 multiple myeloma cell lines against the NCATS MIPE library collection: JIM1_ECACC cell viability assay (AID 1918964; also: potency is read from the fitted curve at half-maximal effect). The method in brief:
as §2

The nature of test [19]: Quantitative High-Throughput drug screen in 47 multiple myeloma cell lines against the NCATS MIPE library collection: ARD_JJKsccE7 cell viability assay (AID 1918929; also: potency is read from the fitted curve at half-maximal effect). In outline: as §2

Molecules are shown by their SMILES. Inconclusive results are not listed. The source made the active and inactive calls. Calls follow the shape of the dose curve; as a rule, active = well fitted curve in the direction sought with a large enough effect; inconclusive = small, poorly fitted or top-dose-only effect, or another doubt; inactive = no such curve, though single readings can be large; an effect the other way counts as inactive or inconclusive.

Phospholipid hydroperoxide glutathione peroxidase GPX4 (Homo sapiens), sequence (P36969 whole entry, looked up): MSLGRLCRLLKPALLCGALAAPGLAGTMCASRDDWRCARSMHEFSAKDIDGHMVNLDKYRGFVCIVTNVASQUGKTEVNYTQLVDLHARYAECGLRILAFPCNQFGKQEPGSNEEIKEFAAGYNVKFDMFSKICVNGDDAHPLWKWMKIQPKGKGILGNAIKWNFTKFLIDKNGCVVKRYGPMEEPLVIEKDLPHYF

As for `CN[C@@H]1Cc2cccc3[nH]c(=O)n(c23)C1`, the Potency entry in test [1], in test [2], in test [4], in test [5], in test [6] and in test [7] was “inactive” throughout. Besides, the Potency entry in test [8] and in test [9] was “inactive” each time. The Potency in test [3] was 11.8 µM (active).
In the case of `O=C1C=CC[C@@H]2[C@H]3CCCN4CCC[C@@H](CN12)[C@@H]34`, the Potency entry in test [1], in test [2], in test [11], in test [5], in test [14] and in [15] was “inactive” throughout. The Potency result in test [6], in [7], in [16] and in test [8] was “inactive” throughout. Besides, the call in test [10], in test [12] and in test [13] was inactive. The Potency in test [3] is 11.8 µM (active).
In the case of `CC1(N2CCC(n3c([C@@H]4CCCNC4)nc4ccccc43)CC2)CCCCCCC1`, the Potency entry in test [1], in [2], in test [11] and in [5] was “inactive” each time. Moreover, the outcome in test [10], in [12] and in test [13] was inactive. Besides, the Potency is 23.5 µM (active) in [3]; 13.2 µM (active) in test [4]; 26.4 µM (active) in [14]; 9.35 µM (active) in test [6]; 16.6 µM (active) in test [7]; 6.62 µM (active) in test [17]. Also, in test [9], the Potency was 14.8 µM (active).
Consider `O=c1[nH]c2ccc(Cl)cc2c(N[C@@H]2CN3CCC2CC3)c1-c1nc2ccccc2[nH]1`, for which the Potency entry in test [1] and in test [11] was “inactive” in each case. The outcome in test [10], in test [12] and in [13] was inactive. For the same compound, the Potency in [3] was 0.0743 µM (active); in test [4] it was 0.0935 µM (active); in test [5] it was 0.418 µM (active); in test [14] it was 0.0743 µM (active); in [15], 2.64 µM (active); in test [6], 5.9 µM (active). Moreover, the Potency in [7] is 0.0469 µM (active); in test [16], 0.332 µM (active); in test [17] it was 0.235 µM (active); in [8], 0.0743 µM (active); in [18] it was 0.0418 µM (active); in test [9], 0.0332 µM (active).
Take `O=S(=O)(CC1CS1)c1ccc(Oc2ccccc2)cc1` (stereo not given): the Potency entry in test [1], in [2], in test [19] and in test [18] was “inactive” each time. Besides, the Potency in test [5] is 20.9 µM (active); in test [7], 5.9 µM (active); in test [16] it was 9.35 µM (active); in test [17], 14.8 µM (active); in [8], 16.6 µM (active); in test [9], 14.8 µM (active).
For the compound `N=c1c2c(-c3ccccc3)c(-c3ccccc3)n(Cc3ccccc3)c2ncn1C1CCC(O)CC1` (stereo not given), the Potency result in test [1] and in test [2] was “inactive” each time. The Potency is 0.166 µM (active) in test [4]; 0.526 µM (active) in [14]; 14.8 µM (active) in test [15]; 8.33 µM (active) in [19]; 9.35 µM (active) in test [6]; 0.662 µM (active) in [7]. Besides, the figures for the Potency in [8], in test [18] and in test [9] were 0.743 µM (active), 0.833 µM (active) and 0.209 µM (active), respectively.
For the compound `CCOC(=O)c1c(C(C#N)=CN)c2ccc(Cl)c(Cl)c2n1C`, the Potency result in [1], in test [2], in test [3], in test [4], in test [5] and in test [14] was “inactive” throughout. Also, the Potency entry in test [15], in test [6], in test [17] and in test [8] was “inactive” throughout.
